These results are taken from article PMC7819943, “Rice protein-binding microarrays: a tool to detect cis-acting elements near promoter regions in rice”.

The full ranking holds about 35,000 sequences; the median of “fluorescence intensity (a.u.)” is about 10,000, and the highest 2% start at about 52,000. Shown is part of a subset that was picked to be rich in the highest values.

For the test, the target named is T1, OsWOX13 (Oryza sativa, UniProt Q5QMM3 1-267).
T1 sequence: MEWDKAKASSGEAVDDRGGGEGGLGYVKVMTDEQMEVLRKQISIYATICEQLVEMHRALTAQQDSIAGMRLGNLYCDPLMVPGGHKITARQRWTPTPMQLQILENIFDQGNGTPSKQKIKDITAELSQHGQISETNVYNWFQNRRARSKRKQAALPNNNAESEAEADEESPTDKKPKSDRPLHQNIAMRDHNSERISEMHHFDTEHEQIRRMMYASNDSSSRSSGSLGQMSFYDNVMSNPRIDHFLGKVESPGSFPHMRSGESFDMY
Briefly: protein-binding microarray (RPBM); PBS, 2% BSA, 51.3 ng/ul salmon testes DNA, 50 uM zinc acetate, 200 nM TF, 25 C, 1 h; high values mean tight binding. To be noted: protein: recombinant; tags: N-terminal polyhistidine and DsRed monomer fusion (pET32a); label: CyDye5-dUTP incorporated in the synthesized complementary strand; 3' TTTTT single-stranded linker to array surface; dsDNA, one strand shown. The procedure, abridged: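 Binding signal here means per-feature fluorescence intensity in arbitrary units. The values were read on an Axon 4000B scanner after a custom Agilent array, double-stranded by primer extension with Cy5-dUTP, was incubated with 200 nM protein at 25 °C for 1 h in PBS with 2% BSA, salmon testes DNA and 50 µM zinc acetate, then washed. The proteins were transcription factors with an N-terminal polyhistidine tag and DsRed, expressed in E. coli BL21-CodonPlus and purified on Ni–NTA.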
For “AATCTTGGCAAATTTCCTTAATTTGAACCTACGTGTTAAACGGAGTCACCTAGTGCAG”, the binding signal was 5550 fluorescence intensity (a.u.).
Next, “AGTAATTAGTATGACCACCCTAATATACGGTAGTATGGTACGGAGTCACCTAGTGCAG”: 27200 fluorescence intensity (a.u.); “CGATGATTGTAATCTCATTGAACAGATGATCCTTCAGGATCGGAGTCACCTAGTGCAG”: 52400 fluorescence intensity (a.u.).
Next, “ATATGATAATAATTATTTAAAGAAATAAATTTATTTTGGACGGAGTCACCTAGTGCAG”: 28700 fluorescence intensity (a.u.); “CCAAATTTGATTGGCATCTCAAAACTGTCGTATAATTGGGCGGAGTCACCTAGTGCAG”: 65500 fluorescence intensity (a.u.).
Next, “TGCTTAATTAATTATGTGCTAATGAGGTCTTTCATTTTACCGGAGTCACCTAGTGCAG”: 56100 fluorescence intensity (a.u.); “TAGCTTAATTTGATTTCTATTTAAGACCTTGACATTAACGCGGAGTCACCTAGTGCAG”: 24400 fluorescence intensity (a.u.); “ATAATTATTCTGTTAATTAATCAATTATTATCTGGGAATCCGGAGTCACCTAGTGCAG”: 63600 fluorescence intensity (a.u.).
Take “GAGTAATTTTCTACTGGTTTTAATAGTTGAAATAGCTGTTCGGAGTCACCTAGTGCAG”: the binding signal is 3780 fluorescence intensity (a.u.).
Next, “CCTGTTGATTGGATATCTGGAACCTGAAATCCTGAATACGCGGAGTCACCTAGTGCAG”: 55800 fluorescence intensity (a.u.); “AACATGGAGAATATGCTAATTAGTAAAACATGTTGAAGTGCGGAGTCACCTAGTGCAG”: 3290 fluorescence intensity (a.u.); “GCTTAATTGAAGGAGCCATGGCAGCTGTCCTCTCCCGCCGCGGAGTCACCTAGTGCAG”: 53200 fluorescence intensity (a.u.).
In the case of “CCTGATTGCGTGTTGATTTGACAATATGGTGCTACAGTAACGGAGTCACCTAGTGCAG”, the binding signal was 54300 fluorescence intensity (a.u.).
Next, “TCAAAATTGGAAGTTTTGTTGAAATTGAAACAATGTGATGCGGAGTCACCTAGTGCAG”: 19500 fluorescence intensity (a.u.).
Next, “CTAATGACGAATTAATTAGAATTAATAGATTTATCTTGCACGGAGTCACCTAGTGCAG”: 53300 fluorescence intensity (a.u.); “GATTAATCCAATTGACTTTGATGAGGATGTGCCACTATTTCGGAGTCACCTAGTGCAG”: 6820 fluorescence intensity (a.u.); “TTGGATTAGAATTTAATTTGAAGACGACATCCATTGGATACGGAGTCACCTAGTGCAG”: 28700 fluorescence intensity (a.u.).
Next, “TGTTTATAACTGTAATGACATATAAGCACCACATAGGGGCCGGAGTCACCTAGTGCAG”: 5560 fluorescence intensity (a.u.).
For the sequence “CTTGATTTATTATTTACCATGTTAGAAATGTTTATTTATACGGAGTCACCTAGTGCAG”, the binding signal is 29600 fluorescence intensity (a.u.).
For the sequence “CAGCTGTTCTAATGATTTGAGATATATCAAACTTGTCAAACGGAGTCACCTAGTGCAG”, the binding signal is 3250 fluorescence intensity (a.u.).
Next, “ATTTGATTTTCTGTCTTTTCTTCAACTCGATTTTGTTAAACGGAGTCACCTAGTGCAG”: 8770 fluorescence intensity (a.u.); “ATTAATTATTTATTTCTTATATTACAGATTTTCAGTATATCGGAGTCACCTAGTGCAG”: 18600 fluorescence intensity (a.u.).
Next, “AAACCAATTTCAATTACCAATTACTCCCTAATATTAGCTACGGAGTCACCTAGTGCAG”: 18900 fluorescence intensity (a.u.); “AATATACTTAATTACCTCTATTAGTTAATATACTTAACACCGGAGTCACCTAGTGCAG”: 12000 fluorescence intensity (a.u.).
Take “TTGGCCTTCAATCATTGACACTTGGACAGAACAAATCAATCGGAGTCACCTAGTGCAG”: the binding signal is 26000 fluorescence intensity (a.u.).
Next, “GCCTTAACTTTGTGATCATATCTTCATCTTCATTAGGCCTCGGAGTCACCTAGTGCAG”: 4300 fluorescence intensity (a.u.).
For the sequence “CTGTGAATTGATTCATCTCTCACACATGGTTCTCCACTATCGGAGTCACCTAGTGCAG”, the binding signal is 9680 fluorescence intensity (a.u.).
Next, “AGTAATTTAAACACGAAAACATTTCTTATTGACAAGAATACGGAGTCACCTAGTGCAG”: 4230 fluorescence intensity (a.u.).
Next, “AAACTTCATTTAGTAGATTGATTTTCTTAACCGAATATAGCGGAGTCACCTAGTGCAG”: 9560 fluorescence intensity (a.u.).
Next, “TTACATTAGCAATTGATTGCTCTTATTTGACCATGATGTTCGGAGTCACCTAGTGCAG”: 31500 fluorescence intensity (a.u.).
In the case of “CTGAAATTGAAGTTAAATGCTACTAGTAATAATTGTACTACGGAGTCACCTAGTGCAG”, the binding signal is 30100 fluorescence intensity (a.u.).
For the sequence “AGAATAATTATTTAAGTTAAGGTGTGTCACACCCCAATCCCGGAGTCACCTAGTGCAG”, the binding signal was 25100 fluorescence intensity (a.u.).
For the sequence “AAATAAATTTGAACTAAAATGAAAATTTGAAGGTATAGCACGGAGTCACCTAGTGCAG”, the binding signal is 12600 fluorescence intensity (a.u.).
For “CATAGGATCAATTTAATATATTGACATGCCATTAGGCCATCGGAGTCACCTAGTGCAG”, the binding signal is 10600 fluorescence intensity (a.u.).
Next, “GTTGATTGGGTAAATCATATGATCGTAATGTATTGTGAATCGGAGTCACCTAGTGCAG”: 64600 fluorescence intensity (a.u.).
Next, “TTGACATCATCATTGACGTGATAGATATAGTATATTAGACCGGAGTCACCTAGTGCAG”: 17000 fluorescence intensity (a.u.); “CCATTTCTTGCTGATGATTGATGATGAACATTTCTAATAGCGGAGTCACCTAGTGCAG”: 27400 fluorescence intensity (a.u.).
Next, “TCTGAGATTTATTGATTAGATTATAACGTAATCGTTGTTACGGAGTCACCTAGTGCAG”: 29300 fluorescence intensity (a.u.); “ATCGTGATTGATGGCATTGGTATAGATTTCGAGCATTGGCCGGAGTCACCTAGTGCAG”: 63900 fluorescence intensity (a.u.); “CACTTAATCATATTCATCATATTCAAACGGGACCTAAGGGCGGAGTCACCTAGTGCAG”: 8880 fluorescence intensity (a.u.).
“TCCAGTGATTAATCTCTTCTCCATCTCTGCCCTGCACCCTCGGAGTCACCTAGTGCAG”: the binding signal is 21400 fluorescence intensity (a.u.).
Next, “AGTTCCCTCTAATTATAATTATAATGTCCTTGGTTTAGGACGGAGTCACCTAGTGCAG”: 16200 fluorescence intensity (a.u.).
